Where “and” joins values, the source holds several entries; their conditions need not be identical. Identical values can stand only once. Compounds without any hit were thinned out: in the full panel of roughly 83,000, 20% have a hit.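 Plates (96-well) were seeded with cells, treated with compound at one concentration, and incubated for 48 hours before percent growth was determined.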 A number with no mark means an inactive call. Calls of active or inactive are those of the source. The calls were made as follows: active = growth percent below 10; inactive = the rest.
Test system: MDA-MB-468 breast
Experiment: NCI-60 one-dose screen, 48 h (100 = growth as untreated, 0 = no growth, -100 = all killed)
Conditions: 10 µM unless noted

Compound | growth
CC(=O)O[C@@H]1C[C@]2(C)[C@H]3[C@H](O)C[C@@H]4C5=CC(C)(C)CC[C@]5(C)CC[C@@]4(C)[C@]3(C)CC[C@H]2C(C)(C)[C@H]1O | 116%
C=C1CC[C@H]2[C@@](C)(CCC3OC(c4ccc(OCc5cn(C6CC(OC(C)=O)C(OC(C)=O)C(COC(C)=O)O6)nn5)cc4)OC[C@]32C)[C@@H]1/C=C/C1=CCOC1=O (some centres undefined) | 47.3%
O=[N+]([O-])c1ccc(/C=N\NC(=S)Nc2ccc(F)cc2)cc1 | 104% and 101%
O=C1/C(=C/c2ccc(Cl)cc2)COc2ccc(O)c(O)c21 | -15.3% (active)
O=C1/C(=C/C=C/c2ccco2)SC(=S)N1c1ccccc1 | -9.4% (active)
CN1CCN(Cc2ccc(/C=N/Nc3ccnc4cc(Cl)ccc34)cc2)CC1 | 77.1%
C(=C\c1nccc2c1[nH]c1ccccc12)/c1ccccc1 | -54% (active)
Cc1cc(CSc2ccc(Cl)cc2)ccc1N | 102%
CC(C)c1[nH]ncc1-c1nc2ccc3[nH]ncc3c2c2c1CCCC2 | 69.3%
Cc1cccc(C)c1NCc1nnc(-c2ccc(O)cc2)o1 | 96.2%
COc1cc(C2CC(=O)Nc3c2c(C)nn3-c2nc3ccccc3[nH]2)c(OC)c2c1OCO2 (centres undefined) | 36.7%
Cc1ccccc1NC(=O)c1cc2ccccc2cc1O | 79.5%
COc1ccc2sc(NC(=O)CCCCCCNC(=O)C(O)(O)C(F)(F)F)nc2c1 | -11.7% (active)
CS(=O)(=O)c1ccc2c(c1)c1c(n2Cc2ccc(Cl)cc2)CCCC1 | 50.4%
Oc1c(CNCCNCc2cc(Cl)cc(Cc3ccccc3)c2O)cc(Cl)cc1Cc1ccccc1 | 24.2%
COC12C=C/C(=C(/C(=O)OCc3ccncc3)C(=O)CCCCCCCCC3(OC)C=C/C(=C(/C(=O)OCc4ccncc4)C(=O)CCCCCCCC1)O3)O2 | -39% (active)
Cc1nn2c(-c3nc4ccc(Cl)cc4[nH]3)c(-c3ccc(F)cc3)nc2s1 | 102%
CN(C)c1ccc(/C=N/Nc2nnc3n2N=C(c2ccc(Cl)cc2)CS3)cc1 | 104%
CC1=CC(=NC(=O)CBr)C=C/C1=N\S(=O)(=O)c1ccccc1 | 66%
COc1cccc(NC(=O)c2sc3nc4c(cc3c2N)CN(Cc2ccccc2)CC4)c1 | 64.4%
Cc1cc2nc(C(Cl)Cl)nc(-c3cccs3)n2n1 | -52% (active)
CCOC(=O)CC1CSC(N/N=C(/C)c2cccc(C(F)(F)F)c2)=N1 (centres undefined) | 104%
CN(C)CCOc1cccc(-c2nc3sccn3c2-c2ccnc(S(C)(=O)=O)n2)c1 | 92%
Cc1ccc(-n2nc3c(c(C#N)c2=O)CC(c2ccccc2Cl)C([N+](=O)[O-])=C3O)cc1 (centres undefined) | 114%
C#CCNCCN1C(=O)c2ccc3c4c(ccc(c24)C1=O)C(=O)N(CCNCC#C)C3=O | 17.1%
NC(N)=Nc1cc2ccccc2c2ccccc12 | 54.4%
O=C(Nc1nc(-c2ccccc2)cc(-c2ccc(Cl)cc2)n1)c1ccncc1 | 106%

Compound | growth
NC(N)=N/N=C/c1ccc(Br)cc1 | 8.33% (active)
CCCCCCN(CCCCCC)c1ccc(/C=C2/SC(=O)N(c3nc(N4CCCC4)nc(N4CCCC4)n3)C2=O)c(C)c1 | 59%
CN(C)CCOC(=O)C(C)(C)C | 98.9%
CCCCCCCC/C=C/CCCCCCCC1=NC(C)(C)CN1CCO | -64.5% (active)
CCNc1nc2c(cnn2C)c(=O)[nH]1 | 97.4%
CCN1C(=O)N(CC)C2Nn3c(s/c(=C\c4ccccc4Br)c3=O)=NC21 (centres undefined) | 12.3%
C#CCNC(=O)CC[C@]1(C)[C@H]2CC[C@@H]3[C@@H]([C@@](C)(O)CCC=C(C)C)CC[C@@]3(C)[C@]2(C)CC[C@H]1C(=C)C | 48.5% [100 µM]
COc1ccc(-c2csc(NC(=O)Nc3nc(-c4ccc(OC)cc4)cs3)n2)cc1 | 47.3%
CCCCCc1ccc(S(=O)(=O)Nc2cccc(-c3csc(NC(=O)CN4CCN(C)CC4)n3)c2)cc1 | 89.5%
Cn1cc(-c2cc(N)n3nc(-c4cn(C)c5ccccc45)cc3n2)c2ccccc21 | 75%
N=c1sc(Cc2ccc(Cl)cc2)cn1CC(=O)c1ccc(F)cc1 | 84.7%
CC(CC(=O)c1ccccc1)c1ccccc1 (centres undefined) | 96.5%
CCOC(=O)CNN | 95.7%
Cn1cccc1-c1nc2c3c(ccc2[nH]1)C(=O)c1ccccc1C3=O | 10.9%
O=C(/C=C/C=C/c1ccc2c(c1)OCO2)N1CCCCC1 | 106% and 105%
COC1=C(C)C(=O)N2[C@@H]1[C@H](c1ccccc1)OC21C=CC(=O)C=C1 | -20.4% (active)
CC(C)(C)CC(C)(C)Nc1c(-c2c(O)c3ccccc3oc2=O)nc2c(Cl)cc(C(F)(F)F)cn12 | 92.2%
COc1cc(N2C(=O)[C@H](c3ccccc3)C2c2ccc(SC)cc2)cc(OC)c1OC (some centres undefined) | -9.99% (active)
COc1ccc(-c2nn(-c3cccc(NC(=O)c4ccc(N5CCOCC5)c(C(F)(F)F)c4)c3)cc2-c2ccncc2)cc1Cl | 80.6%
CC1(C)OC2C(COC(c3ccccc3)(c3ccccc3)c3ccccc3)OC(c3c[nH]c4c(N)ncnc34)C2O1 (centres undefined) | 30%
O=C(O)c1cc(N=Nc2ccc(-c3ccc(N=Nc4c(S(=O)(=O)O)cc5ccc(Nc6ccccc6)cc5c4O)cc3)cc2)ccc1O | 124%
COc1cc2c(c(OC)c1OC)CCC(c1cccc(C(=O)Nc3ccc(C#N)cc3)c1)O2 (centres undefined) | 46.4%
O=C(O)c1ccccc1C(=O)c1cccc2c(F)cccc12 | 104%
COc1ccc(NC(=O)Nc2ccc3c(ccn3C(=O)c3cccc(F)c3)c2)cc1 | 86.6%
O=S(Cc1ccccc1)/C(=C/NC(=S)Nc1ccccc1)c1ccccc1 (centres undefined) | 108%
N#Cc1c(-c2cccs2)cc(-c2cnccn2)nc1SCC(=O)Nc1ccc(Br)cc1 | 81.1%
COc1ccc2[nH]c(=O)c(CN3CCN(c4nccc(-c5ccc(Cl)cc5)n4)CC3)cc2c1 | 88.6%

Compound | growth
N#C/C(=C\c1ccc(Br)cc1)n1nnc2cc(F)c(F)cc21 | -6.6% (active)
O=C1Nc2ccccc2/C1=C/c1cccn1C(=O)c1ccc(Cl)s1 | -16.5% (active)
N#C/C(=C\c1ccc(-c2ccc(Br)cc2)o1)c1nc(-c2ccco2)cs1 | -26.8% (active)
Fc1ccc2c(CN3CCO[C@H](COc4cccc(Cl)c4)C3)c[nH]c2c1 | -38.7% (active)
COc1ccc(-c2c3c(N)c4c(nc3nc3c2c(C)nn3-c2ccccc2)CCCC4)cc1 | 70.3%
CCN(CC)C(=O)C1=C(C)NC(=O)NC1c1ccc2c(c1)OCO2 (centres undefined) | 112%
O=C(NCCNc1cc(-c2cn(-c3ccccc3)nc2-c2cccc(O)c2)ccn1)Nc1ccc(Cl)c(C(F)(F)F)c1 | 17.5%
C=C1c2c(C)nn(-c3ccc(OC)cc3)c2N(C)C23C[C@@H]1C1(C)c4c(C)nn(-c5ccc(OC)cc5)c4N(C)C(C)(C[C@H]12)C3 (some centres undefined) | 31.9%
O=C(Nc1ccc(Nc2ncnc3sc4c(c23)CCOC4)cc1)Nc1ccc(Cl)c(C(F)(F)F)c1 | 83.5%
Nc1nc2ccc(CNc3ccc(C(=O)NC(CC(=O)O)C(=O)O)cc3)cc2c(=O)[nH]1 (centres undefined) | 81.6%
CNC(=O)c1cc(Oc2ccc(NC(=O)c3nc(S(C)(=O)=O)sc3-c3ccc(F)cc3)cc2)ccn1 | -4.37% (active)
CCC1=C(c2ccc(OC)cc2)C(C)(C)Oc2cc(O)c(CN3CCCC3)cc21 | 69.5%
C=C(C)C(=O)O[C@H]1C[C@@]2(C)OC(=CC2=O)[C@H](C)[C@H](O)[C@H]2OC(=O)C(=C)[C@@H]21 | 24.7%
CC1=NC2=CC=CC3=NC(C(Cl)(Cl)Cl)=NC(=N1)N23 | 90.2%
C=CN(C(=O)N1CCN(c2cc3c(cc2F)c(=O)c(C(=O)O)cn3C2CC2)CC1)c1nc(-c2ccc(OC)cc2)cs1 | 13.4%
CC(=O)c1cc(C(=O)N2c3ccccc3Sc3ccccc32)n2ccc3ccccc3c12 | 43.4%
CC(C)(O)CC(=O)NCCn1ccc2ncnc(Nc3ccc(Oc4cccc(C(F)(F)F)c4)c(Cl)c3)c21 | -43.8% (active)
COc1cc(OC)cc(C2C(C#N)=C(N)Oc3c2ccc2ccc(O)cc32)c1 (centres undefined) | -16.6% (active)
CC1=C(O)C(=O)C(c2c(C)cc(C)c(Br)c2C)=C(O)C1=O | 85.8%
COc1nc2c(cc1S(=O)(=O)c1ccccc1)CCc1c-2cnn1-c1ccccc1 | 45.3%
Fc1ccc(CNc2c3ccccc3nc3ccccc23)cc1F | -10.7% (active)
C#CC#CC#CC#CC#CC#CC#CC#CC[C@@H]1OC[C@@H](COC(=O)O[C@@H](C(=O)O[C@H]2C[C@@]3(O)[C@@H](OC(=O)c4ccccc4)[C@@H]4[C@]5(OC(C)=O)CO[C@@H]5C[C@H](O)[C@@]4(C)C(=O)[C@H](OC(C)=O)C(=C2C)C3(C)C)[C@@H](NC(=O)c2ccccc2)c2ccccc2)O1 | -4.7% (active)
COc1cc2oc(-c3cccc(C(=O)Nc4ccc(Br)cc4)c3)cc(=O)c2c(OC)c1OC | 64.3%
CC(=C(c1ccc(OCCCN(C)C)cc1)c1ccc(OCCCN(C)C)cc1)c1ccc(Cl)cc1 | 80%
C1CNC(C2=NCCN2)=N1 | -26.9% (active)

— PubChem BioAssay (NCI)
